JMJD2A Tudor: qHTS Assay for Inhibitors of JMJD2A-Tudor Domain; AlphaScreen JMJD2A-Tudor / H3K4me3 peptide binding; Lysine-specific demethylase 4A (Homo sapiens), O75164; Potency, µM (doses to about 114 µM), inactives show at the highest dose activity change, negative = inhibition, hits mostly inhibitors; 4.4% of 390,000 active; note: potency is the fitted concentration of half-maximal effect; % is set by controls: 0 for no effect and ±100 for the full control effect; nearly all actives have a fitted effect of over 50% in size
Target sequence (O75164 whole entry, looked up, the tested form may be a part): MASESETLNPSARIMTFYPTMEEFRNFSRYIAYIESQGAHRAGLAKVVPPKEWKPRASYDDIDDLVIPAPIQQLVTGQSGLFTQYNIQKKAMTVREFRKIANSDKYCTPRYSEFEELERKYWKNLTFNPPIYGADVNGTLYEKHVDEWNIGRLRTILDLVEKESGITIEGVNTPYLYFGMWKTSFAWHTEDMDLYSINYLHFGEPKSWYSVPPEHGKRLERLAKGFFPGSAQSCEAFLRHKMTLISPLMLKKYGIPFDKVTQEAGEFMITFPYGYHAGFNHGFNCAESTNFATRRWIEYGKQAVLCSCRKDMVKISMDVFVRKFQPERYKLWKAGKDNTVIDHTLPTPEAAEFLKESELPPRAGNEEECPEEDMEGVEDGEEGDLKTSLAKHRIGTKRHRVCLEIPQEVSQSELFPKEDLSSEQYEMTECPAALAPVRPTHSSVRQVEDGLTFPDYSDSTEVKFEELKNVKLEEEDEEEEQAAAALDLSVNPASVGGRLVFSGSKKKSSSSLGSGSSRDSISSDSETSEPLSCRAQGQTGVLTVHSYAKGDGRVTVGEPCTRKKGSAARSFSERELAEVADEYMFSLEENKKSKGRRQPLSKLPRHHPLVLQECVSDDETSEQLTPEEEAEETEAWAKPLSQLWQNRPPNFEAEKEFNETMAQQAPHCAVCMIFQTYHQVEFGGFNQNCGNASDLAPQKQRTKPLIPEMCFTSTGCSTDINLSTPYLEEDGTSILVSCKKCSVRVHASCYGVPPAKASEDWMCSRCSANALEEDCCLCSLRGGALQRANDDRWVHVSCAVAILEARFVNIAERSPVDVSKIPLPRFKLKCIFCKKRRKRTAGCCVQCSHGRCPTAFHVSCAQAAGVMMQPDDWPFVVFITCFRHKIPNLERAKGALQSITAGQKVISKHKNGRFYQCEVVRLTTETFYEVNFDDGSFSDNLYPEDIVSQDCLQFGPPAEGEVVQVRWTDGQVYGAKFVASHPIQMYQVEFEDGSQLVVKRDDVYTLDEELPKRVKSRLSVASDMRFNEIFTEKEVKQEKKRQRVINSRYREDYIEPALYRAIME
PI5P4Ka inh: qHTS for Inhibitors of phosphatidylinositol 5-phosphate 4-kinase (PI5P4K); Phosphatidylinositol 5-phosphate 4-kinase type-2 alpha (Homo sapiens), P48426; PI5P4Kalpha enzyme, ADP-Glo luminescence, 60 min; hits give low values; max response, %; 1.2% of 330,000 active; AID 652105, 2013; active = max response of -50% or lower; inconclusive = between -30% and -50%; inactive = -30% or higher; note: value at the top dose of about 77 µM; % is set by controls: 0 for no effect and ±100 for the full control effect
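Luminescence from ADP-Glo served as readout of PI5P4Kalpha activity in a qHTS format. Reaction: enzyme, substrate, compound, ATP at 5 microM final, 60 min at RT.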
HP1b chromo inh: HTS for Inhibitors of HP1-beta Chromodomain Interactions with Methylated Histone Tails | Chromobox protein homolog 1 (Homo sapiens), P83916 | AlphaScreen HP1-beta / biotin-H3K9me3 peptide binding | Potency, µM (titrated, usually from 114 µM), for the others: at the highest dose activity change, negative = inhibition, usual class: inhibitors | 0.56% of 390,000 active | AID 540317, 2011; note: potency is the fitted concentration of half-maximal effect; nearly all actives have a fitted effect of over 70% in size
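AlphaScreen: HP1-beta (50 nM) preformed 30 min with biotin-H3(1-18)K9me3 peptide (50 nM) in PBS pH 7.4, 0.01% Tween-20. Compound added for 30 min at RT, then streptavidin donor/nickel chelate acceptor beads (10 ug/mL) for 30 min.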
G9a inh: qHTS Assay for Inhibitors of Histone Lysine Methyltransferase G9a; Histone-lysine N-methyltransferase EHMT2 (Homo sapiens), Q96KQ7; G9a H3K9 monomethylation, AlphaScreen, 2 h; Potency, µM (series often up to 102 µM), without a hit: at the highest dose activity, negative = inhibition, actives largely listed as inhibitors; 8.8% of 350,000 active; note: potency is the fitted concentration of half-maximal effect; % is set by controls: 0 for no effect and ±100 for the full control effect; nearly all actives have a fitted effect of over 75% in size
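Signal arises when biotinylated H3K9 peptide, once monomethylated, bridges streptavidin donor and antibody-captured acceptor beads. Enzyme at 20 nM was preincubated 15 min with test compounds; peptide 500 nM and SAM 20 uM then reacted for 2 h.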
BAZ2B block: qHTS Assay for Inhibitors of BAZ2B | AlphaScreen BAZ2B-H3K14Ac peptide displacement | Potency, µM (highest dose often 114 µM), inactives show at the top dose activity change, negative = inhibition, hits mostly inhibitors | 4.4% of 360,000 active | AID 504333, 2011; note: potency is the fitted concentration of half-maximal effect; % is set by controls: 0 for no effect and ±100 for the full control effect; nearly all actives have a fitted effect of over 60% in size
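Inhibition is scored as reduced AlphaScreen emission. The BAZ2B/b-H3(5-23)K14Ac complex (50 nM each) in PBS pH 7.4, 0.01% Tween-20 meets compound (up to 110 uM) for 30 min at RT before bead addition.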
L3MBTL1 block: qHTS Assay for the Inhibitors of L3MBTL1 | Lethal(3)malignant brain tumor-like protein 1 (Homo sapiens), Q9Y468 | AlphaScreen L3MBTL1–H3K9me1 peptide binding | Potency, µM (doses to about 57.1 µM), for the others: at the top dose activity, negative = inhibition, usual class: inhibitors | 0.66% of 230,000 active | AID 485360, 2010; note: potency is the fitted concentration of half-maximal effect; % is set by controls: 0 for no effect and ±100 for the full control effect; nearly all actives have a fitted effect of over 60% in size
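First, the protein-peptide complex forms for 30 min at room temperature (L3MBTL1 50 nM, biotinylated H3K9me1 peptide 75 nM). Next, compounds are pin-transferred and incubated 30 min. Finally, AlphaScreen beads are added and read after 30 min.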
An asterisk follows results filed as active; ? = inconclusive; . = no result given; [ ] = another dose, or the depositor's remark. A selection: hits, their analogues and other compounds. The true share with any hit is near 11%. Unless noted, calls come from the whole dose curve; as a rule, active = well fitted inhibition curve with a large enough effect; inconclusive = small, poorly fitted or top-dose-only effect; inactive = no such curve, though single readings can be large or run the other way.

SMILES	JMJD2A Tudor	PI5P4Ka inh	HP1b chromo inh	G9a inh	BAZ2B block	L3MBTL1 block
Cc1ccccc1-n1c(=O)cc(N2CCN(Cc3ccccc3)CC2)[nH]c1=O	-13.5%	0.0	8.1%	56.2µM*	13.6%	7.1%
CC(C)c1ccc(NC(=O)c2ccc3snnc3c2)cc1	-5.4%	0.8	42.7%	24.6%	-14.2%	.
COc1cc(/C=C2\SC(=S)N(NC(=O)c3cccnc3)C2=O)ccc1O	-16.3%	-23.5	-19.2%	?	44.7µM*	.
CCOc1ccc(NC(=O)N2CC=C(c3c[nH]c4ccccc34)CC2)cc1	?	.	1.3%	-39.2%[59 µM]	?	.
COc1cccc(NC(=O)c2oc3ccccc3c2NC(=O)c2ccc(F)c(F)c2)c1	0.0%	.	52.2%	-13.1%[59 µM]	6.4%	.
Cc1cccc(N2CCN(C(=O)Cn3ncc4c([nH]c5ccccc54)c3=O)CC2C)c1 (configuration not stated)	-10.9%	.	11.3%	-3.1%[59 µM]	-0.4%	.
O=C(CSCc1cnn(-c2ccccc2)c1-n1cccc1)NCc1cccc(Cl)c1	0.3%	.	20.9%	-44.8%[59 µM]	-3.8%	.
COc1ccc(OC)c(/C=C2\SC(=S)N(NS(=O)(=O)c3ccc(C)cc3)C2=O)c1	50.1µM*	-67.4*	?	5.3%[2.33 µM]	?	.
COc1ccc(-c2cc(C(=O)Nc3c(C(=O)c4ccc(C)c(F)c4)oc4ccccc34)no2)cc1	5.0%	.	40.6%	0.7%[59 µM]	4.4%	.
COc1ccccc1N1CCN(C/C(C)=C/c2ccccc2)CC1	-28.5%	.	18.1%	-0.5%[12.7 µM]	56.2µM*	.
O=C(O)c1cccc(NC(=O)c2ccc3c(c2)C(=O)N(c2cccc([N+](=O)[O-])c2)C3=O)c1	-13.4%	?	27.8%	-21.1%	-17.5%	.
CCc1cccc(NC(=O)CCc2nc3sc4c(c3c(=O)[nH]2)CCCC4)c1	?	?	6.0%	-31.7%	70.8µM*	?
Cn1nc(Cc2n[nH]c(=S)n2C)c2ccccc2c1=O	3.98µM*	-8.2	31.5%	.	0.5%	.
CCn1c2ccccc2c2cc(NC(=O)c3ccc(Br)o3)ccc21	20µM*	-13.8	?	11.2µM*	?	.
CN1CCN(c2ccc(S(=O)(=O)N3CCCCC3)cc2NC(=O)Cc2ccc(Cl)cc2)CC1	-28.3%	10.0	-2.4%	?	-2.2%	5.8%
O=C1Nc2cc(C(=O)NCCCN3CCCC3)ccc2S/C1=C/c1cccc(Cl)c1	.	-51.4*	.	.	.	.
CNC(=O)c1c(NC(=O)CCS(=O)(=O)c2ccccc2)sc2c1CCN(C(=O)OC)C2	-10.3%	6.1	17.9%	50.1µM*	0.5%	9.4%
O=C1C(Cl)=C(NC(=O)c2ccccc2)C(=O)C(Cl)=C1NC(=O)c1ccccc1	0.708µM*	-83.8*	3.55µM*	1.26µM*	?	.
O=c1[nH]c2cc3c(cc2cc1CN(Cc1cccnc1)C(=S)NCc1ccco1)OCO3	-15.6%	8.1	-2.6%	10µM*	?	-12.1%
COc1ccc2nc(N3C(=O)/C(=C/c4ccccc4)NC3=S)sc2c1	?	-62.8*	10.2%	12.6%[59 µM]	-10.1%	-11.7%
CCN(CC)CCOC(=O)C1(c2ccccc2)CCOCC1	-8.9%[11.4 µM]	-2.4	7.9%	3.7%	1.8%	-4.4%
COc1ccc(N=C2SC(CC(=O)Nc3ccccc3)C(=O)N2CCc2ccccn2)cc1 (configuration not stated)	-20.9%	-3.8	13.4%	?	-30.6%	-15.8%
Cn1c(SCC(=O)Nc2ccc(C(=O)O)cc2)nc2scc(-c3ccccc3Cl)c2c1=O	-24.8%	-70.7*	-27.7%	.	.	3.5%
O=C(CSC1=Nc2ccccc2C2=NC(Cc3ccccc3)C(=O)N12)Nc1cccc(Cl)c1 (configuration not stated)	-16.9%	.	21.0%	-2.0%[12.7 µM]	-13.0%	.
COc1ccc(CCNC2CC(C)N(C)CC2C)cc1OC (configuration not stated)	-2.6%	.	35.0%	44.7µM*	4.4%	9.3%
SMILES	JMJD2A Tudor	PI5P4Ka inh	HP1b chromo inh	G9a inh	BAZ2B block	L3MBTL1 block
CC(=O)NN1C(=O)/C(=C\c2ccc(O)cc2)SC1=S	-17.4%	-14.0	-16.5%	?	-33.9%	-21.7%
CSc1nc(O)c(C(c2ccc(F)cc2)c2c(O)nc(SC)[nH]c2=O)c(=O)[nH]1	-2.8%	-14.1	52.4%	.	.	.
O=C(CSc1ccc(Cl)cc1)N/N=C/c1ccc([N+](=O)[O-])o1	-22.1%	-1.3	27.6%	?	?	.
CC(C)OCCCNC(=O)CN1C(=O)c2ccccc2Sc2ncccc21	-4.0%	.	34.5%	-4.9%[59 µM]	-0.7%	.
COc1ccccc1Nc1nc(-c2sc(NC(=O)c3ccccc3)nc2C)cs1	?	-29.1	-2.1%	?	-38.2%	-0.4%
O=C1CC(Nc2ccccc2)C(=O)N1c1ccc(N2CCOCC2)cc1 (configuration not stated)	-3.2%	9.8	25.9%	-4.9%[2.33 µM]	-8.3%	4.0%
Cc1cc(C(=O)NNC(=O)CCCCC(=O)NNC(=O)c2cc(C)[nH]n2)n[nH]1	-15.3%	-3.9	26.0%	3.98µM*	7.3%	12.4%
CCCCC[C@H]1CN(CCc2ccccc2)C(=O)[C@@H]1CC(=O)NCc1ccc(OC)cc1	-14.9%	0.9	52.7%	44.7µM*	12.3%	8.1%
CCOC(=O)C1CCCN(Cc2sccc2C)C1 (configuration not stated)	2.82µM*	.	?	22.4µM*	50.1µM*	.
COc1ccc(C2C(C(=O)O)c3ccccc3C(=O)N2C)cc1Br (configuration not stated)	-9.3%	-3.6	64.2%	3.98µM*	-29.1%	0.0%[11.4 µM]
COC(=O)C1=C(C)NC(C)=C(C(=O)OCC(C)C)C1c1ccccc1[N+](=O)[O-] (configuration not stated)	20µM*	?	15.8µM*	11.2µM*	.	.
CC(=O)CSc1nc2c(c(=O)[nH]c(=O)n2C)n1Cc1cccc(Br)c1	-21.9%	-0.4	-7.6%	22.4µM*	-3.5%	0.0%
COc1ccc2ccccc2c1/C=N\NC(=O)c1ccc(C)s1	-18.5%	?	52.2%	23.7%	-3.4%	.
CN1CCN(c2nc(N3CCN(CCO)CC3)nc3ccccc23)CC1	0.0%	3.8	29.6%	50.1µM*	-7.7%	-7.7%
CCC(COC)Oc1cc(NCc2ccccc2)c2ncn(C(C)C)c2c1 (configuration not stated)	50.1µM*	-0.3	-25.4%	1.4%[0.501 µM]	50.1µM*	?
COCCn1c(-c2cccs2)csc1=Nc1cccnc1	?	-7.5	-3.9%	?	44.7µM*	.
O=C(CSCc1ccccc1Br)NNC(=S)NCc1ccco1	?	5.0	-2.2%	39.8µM*	-31.2%	.
CC1=NOC(=O)/C1=C/c1ccc(N(C)C)cc1	-34.0%	.	13.8%	?	-36.4%	-6.1%

High-throughput results: PubChem BioAssay, National Center for Advancing Translational Sciences (NCATS)
